Laboratory results taken from PubChem BioAssay AID720513 (Broad Institute, 2013).
Hit rate of the full screen: of about 2,100 compounds, about 480 (23%) were called active. Inconclusive results (about 5%) are left out.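 How the source made its calls: active means fitted curve reaches 40% activation at or below the top valid concentration, in every replicate test; inconclusive means replicate tests disagree on the call; inactive means the rest, including activity in the opposite direction.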 The list is a sample of the results. Entries with a potency or affinity are not part of this list.

assay: activators raising PGC1a acetylation in cells, dose response, cell-based, cherry-picked samples, set 6 (AID 720513); conditions: U2OS PGC1a acetylation AlphaLISA, overnight, 0 = neutral, -100 = inhibitor control; series mostly up to 19.5 µM; activation (acetylation increase): at the top concentration;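 further: cells made to overexpress flag tagged PGC1a plus GCN5 acetyltransferase by viral infection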

Activation (acetylation increase), inactive:
C[C@@H]1CN([C@@H](C)CO)C(=O)CCCn2cc(nn2)CO[C@H]1CN(C)Cc1ccc2c(c1)OCO2 9.96% [at 21 µM]
O=C(C[C@@H]1C=C[C@@H](NC(=O)CN2CCOCC2)[C@H](CO)O1)NC1CCCCC1 5.29%
CSc1nc(SC)c2c3c(oc2n1)COC(C)(C)C3 18.7%
COCC#Cc1ccc2c(c1)O[C@H](CN(C)C(=O)CN(C)C)[C@@H](C)CN([C@@H](C)CO)S2(=O)=O 1.49%
CCC(=O)N1CCc2cc(OC)c(OC)cc2C1COc1ccc(C(=O)OC)cc1 (stereo unspecified) 28.5%
CCC(=O)N(C)C[C@@H]1Oc2ncc(C#CCc3ccccc3)cc2C(=O)N([C@H](C)CO)C[C@@H]1C -52.8%
C[C@@H]1CN([C@H](C)CO)C(=O)c2cccc(NC(=O)c3nc4ccccc4s3)c2O[C@@H]1CN(C)CC1CCCCC1 -33.2%
C[C@H]1CN([C@@H](C)CO)C(=O)c2cccc(NC(=O)c3nc4ccccc4s3)c2O[C@H]1CN(C)Cc1ccc(C(=O)Nc2ccccc2N)cc1 60.2%
CN(c1ccccc1)S(=O)(=O)c1ccc(Cl)nc1 -0.798%
O=C(/C=C/c1ccccc1)CC(O)(c1ccccc1)C(F)(F)F (stereo unspecified) 27.6% [at 10 µM]
CCN(CC)S(=O)(=O)c1ccc(C(=O)N(c2ccccc2)C2C=CS(=O)(=O)C2)cc1 (stereo unspecified) -8.54%
CNC[C@@H](CC1CCCCC1)NC[C@H](CC(C)C)NCCc1cccc(C(F)(F)F)c1 -101%
Cc1cc(NS(=O)(=O)c2ccc(NC(=O)COc3c(C)cc(Br)cc3C)cc2)no1 19.4%
Cc1nnc2sc(-c3ccc(NC(=O)c4ccc(-c5ccc(Cl)cc5Cl)o4)cc3)nn12 -15.2%
CCN(CC(=O)NCc1ccc(Cl)cc1)C(=O)CSCC(=O)Nc1ccc(C)cc1 -34%
CCC(=O)NCc1c(C)c(C)n(Cc2ccccc2)c1-n1cccc1 14.2%
Cc1ccc(S(=O)(=O)N2CCCCC2C(=O)O)cc1 (stereo unspecified) -66.4%
COc1ccc(S(=O)(=O)N2CCCCN3[C@@H](CO)[C@@H](c4ccc(C5=CCCCC5)cc4)[C@@H]3C2)cc1 16.8%
Cc1ccc(S(=O)(=O)OCCC2=CC(=O)CCN2Cc2ccccc2)cc1 -13.4%
CN(C)CC(=O)N[C@H]1CC[C@H](CCNC(=O)Nc2ccc(Cl)cc2)O[C@H]1CO 0.988%
CCCc1nnc(NC(=O)CN2CCOCC2)s1 -3.15%
CCOC(=O)N1CCN(C(=O)c2cc(S(=O)(=O)N3CCCC3)cn2C)CC1 14.9%
CNC[C@@H]1Oc2cc(C#CCC3CCCC3)ccc2S(=O)(=O)N([C@H](C)CO)C[C@H]1C -9.01%
O=C(N/N=C/C=C\c1ccccc1[N+](=O)[O-])c1cccnc1 11%
COc1ccc(COc2cc(-c3cccc(OC)c3)nc3ccc(NC(=O)c4cccnc4)cc23)cc1 12%
COc1ccc(-c2noc(CCC(=O)N3CCN(c4cccc(C)c4C)CC3)n2)cc1 16.8%
CC(=O)N1N=C(c2ccco2)CC1c1ccco1 (stereo unspecified) -18.8%
CCC1SC2=NC(C)=C(C(=O)OC)C(c3cccs3)N2C1=O (stereo unspecified) 9.25%
COc1ccc(S(=O)(=O)N[C@@H]2CC[C@H](CCNC(=O)c3ccccc3F)O[C@H]2CO)cc1 16.6%
O=c1c(Cl)c(Cl)cnn1Cc1nnc(-c2ccc(Cl)cc2)o1 -89.1%
CCC(=O)N(C)C[C@@H]1Oc2cc(C#Cc3cccnc3)ccc2S(=O)(=O)N([C@H](C)CO)C[C@H]1C -30.7%
C=CCc1ccc(OCCCCNC(C)CC)c(OC)c1 (stereo unspecified) 1.82%
O=C1CN(C(=O)Cn2ncc(Cl)c(Cl)c2=O)c2ccccc2N1 -101%
CSCC(O)Cn1[nH]c(=O)c2cc(Cl)c(Cl)cc2c1=O (stereo unspecified) -20.6%
Cc1cc(S(=O)(=O)NC(C)C)ccc1OCC(=O)Nc1ccc2c(c1)OCCO2 6.52%
O=C(/C=C/c1ccccc1)CC(O)(c1ccccc1)C(F)(F)C(F)F (stereo unspecified) -99.5%
Cc1ccc(C2CC2c2n[nH]c(=S)n2-c2ccc(Cl)cc2)cc1 (stereo unspecified) 4.31%
CCCNC(=O)c1nnsc1S(=O)c1ccc(Cl)cc1 (stereo unspecified) -98.5%
O=C(Nc1ccccc1)c1nnsc1S(=O)c1ccc(Cl)cc1 (stereo unspecified) -86.1%
Cc1ccc(-n2nc3ccc(N)cc3n2)cc1 31%
CCC(=O)N(C)C[C@@H]1Oc2ncc(-c3ccc(C(=O)N(C)C)cc3)cc2C(=O)N([C@H](C)CO)C[C@@H]1C -3.52%
CSc1n[nH]c(NC(=O)c2c(-c3c(Cl)cccc3Cl)noc2C)n1 -24%
COc1ccc(OCC(=O)NNC(=O)c2c(-c3ccccc3Cl)noc2C)cc1 -14.9%
O=C(O)COc1ccc(/C=C2/SC(=S)N(Cc3ccccc3)C2=O)cc1 14.2%
CNC[C@@H](Cc1ccccc1)NC[C@@H](CC1CCCCC1)NCCCc1ccccc1 -100%
CCOC(=O)C1CCN(Cc2ccc(O)c3ncccc23)CC1 0.639%
Cc1cccc(NS(=O)(=O)c2cccc(C(=O)NCC(c3ccco3)N3CCCCC3)c2)c1 (stereo unspecified) -13%
COc1ccc(C(=O)C(CN2CCCC2)c2ccccc2)cc1 (stereo unspecified) -87%
CC(C)c1ccc(S(=O)(=O)N(C)C2(C)CCS(=O)(=O)C2)cc1 (stereo unspecified) 35.8% [at 10 µM]
CCCOc1cccc(C(=O)Nc2cc(NC(=O)c3ccco3)ccc2OC)c1 29.9%
CN(C)S(=O)(=O)N1CCC(Cc2ccccc2)CC1 -4.72%
CCCCNC(=O)c1ccc(CS(=O)(=O)c2ccccc2OC)o1 7.67%
O=C(Nc1ccc(F)cc1)N1CC(=O)N2[C@@H](CO)[C@@H](c3ccc(-c4ccccc4)cc3)[C@@H]2C1 26.6%
COc1ccc(-c2ccc(OC)cc2C(=O)O)cc1 14.8% [at 10 µM]
CC(C)c1ccc(CNc2ccc([N+](=O)[O-])cn2)cc1 34.8%
Cc1nc(NCCc2ccccc2)c2nnn(Cc3ccccc3Cl)c2n1 -5.82%
O=C(NC1CCCCCCC1O)c1ccccc1 (stereo unspecified) -13.7%
CSc1ncccc1C(=O)N1CCN(C(=O)c2ccccc2)CC1 4.96%
CO[C@@H]1CN(C)C(=O)c2cc(NC(C)=O)ccc2OC[C@@H](C)N(Cc2ccccc2C(=O)O)C[C@@H]1C -27.9%
Cc1cc(SCC(=O)NC(=O)NCc2ccco2)nc2ccccc12 23.1%
C=CCn1c(SCC(=O)NCc2ccccc2)nnc1-c1ccccc1O 20.6%
COc1ccccc1/C=C/c1nc2ccc(OC(C)=O)cc2c(=O)o1 11.5%
COc1ccc(OC)c(Nc2ccc(C(=O)O)cc2[N+](=O)[O-])c1 5.16% [at 10 µM]
C[C@@H]1CN([C@@H](C)CO)C(=O)c2cc(NC(=O)c3ccncc3)ccc2O[C@@H](C)CCCCO[C@@H]1CN(C)Cc1ccncc1 7.05%
CC(=O)Cc1nsc(NC(=O)c2cccc(F)c2)n1 -7.15%
CCCN1CCN(S(=O)(=O)c2ccc3c(c2)CC(C)N3C(=O)C2CC2)CC1 (stereo unspecified) 15.8%
c1ccc2c(-c3nn4nnnc4c4ccccc34)cccc2c1 38.8%
COCCCNC(=O)c1ccc(CSCc2ccc(C)cc2)o1 -6.72%
COc1cccc(NC(=O)N(C)C[C@@H]2OCc3ccccc3-c3c(n(C)c4ccccc34)C(=O)N([C@@H](C)CO)C[C@H]2C)c1 -5.27% [at 21 µM]
C[C@@H]1CN([C@H](C)CO)C(=O)c2cc(NC(=O)Cc3cn(C)c4ccccc34)ccc2O[C@@H]1CN(C)C(=O)Nc1ccccc1 5.4%
COc1ccc(-c2cnc3c(c2)C(=O)N([C@H](C)CO)C[C@@H](C)[C@@H](CN(C)C(=O)Nc2c(C)noc2C)O3)cc1 -25.8% [at 10 µM]
O=C(C[C@@H]1CC[C@@H]2[C@H](COC[C@@H](O)CN2S(=O)(=O)c2ccc(Cl)cc2)O1)N[C@@H]1CCN(Cc2ccccc2)C1 3.06%
CC(Nc1ccccc1)c1cc(Cl)ccc1O (stereo unspecified) -12.3%
O=C(c1ccc(N2CCCC2=O)cc1)N1CCCCCC1 30.5%
CO[C@H]1CN(C)C(=O)c2ccc(NC(=O)C3CCOCC3)cc2OC[C@@H](C)N(C)C[C@@H]1C 1.83%
Cc1cc(F)cc(-c2cc(C(=O)NCc3ccccc3)[nH]n2)c1 17%
COc1cc(NC(=O)CCN2CCN(C)CC2)cc(OC)c1 -15%
CC(/C=C1\SC(=O)N(CCCC(=O)O)C1=O)=C\c1ccccc1 1.4%
O=C(CCN1C(=O)/C(=C/c2ccccc2)SC1=S)NCCCN1CCOCC1 1.04%
O=C1/C(=C\c2ccco2)SC(=S)N1Cc1ccccc1 4.17%
CCOc1c(Br)cc(/C=C2/SC(=O)N(CC(=O)N3CCCC3)C2=O)cc1OC -12.5%
O=S(=O)(NCCSc1ccc(Cl)cc1)c1ccc(F)cc1 -13.2%
Cc1ccc(-c2ccc3c(c2)O[C@@H](CN(C)C(=O)C2CCCCC2)[C@H](C)CN([C@H](C)CO)S3(=O)=O)cc1 -79.6%
COc1ccc(NC(=O)N[C@H]2CC[C@H](CCn3cc(-c4ccccc4F)nn3)O[C@@H]2CO)cc1 11.2%
O=C(O)c1cccn1Cc1ccccc1F 15.5%
Cc1c(CNCCc2ccc(Cl)cc2)c(C(=O)O)c(C)n1-c1ccccc1 -14.6%
C[C@@H]1CCCCO[C@H](CN(C)Cc2ccc(C(F)(F)F)cc2)[C@H](C)CN([C@H](C)CO)C(=O)c2cc(NC(=O)Cc3ccccc3)ccc2O1 -25.4%
CC(C)NC(=O)c1c(O)c2ccccc2[nH]c1=O 11%
COc1ccc(S(=O)(=O)N(C)C[C@@H]2Oc3ccc(NS(=O)(=O)c4cn(C)cn4)cc3C(=O)N([C@H](C)CO)C[C@@H]2C)cc1 -1.19%
CCOc1ccc(S(=O)(=O)/N=C(/Nc2ccc(C(C)=O)cc2)c2ccccc2)cc1 35.1%
Cc1cc(NS(=O)(=O)c2ccc(NC(=O)CCCOc3ccccc3)cc2)no1 17.9%
NC(=NC(=O)c1ccccc1)N1CCOCC1 29%
Cc1ccccc1Nc1ncnc2c1cnn2-c1ccccc1 -4.46%
O=C(c1ccc(F)cc1)N(C(=O)c1ccc(F)cc1)c1ncccn1 -7.59%
O=S(=O)(c1ccc(Br)cc1)n1ccc2ccccc21 17.3%
COC(=O)Nc1ccc(S(=O)(=O)N(CCO)CC(F)(F)C(F)F)cc1 -6.68%
